Rows were chosen to be rich in hits. Some 3.1% of all compounds tested hit in one or more screens of this group.
Mtb BioA inh – BioA (M. tuberculosis) enzyme inhibition; purified M. tuberculosis BioA enzyme, plate reader; inhibition, % at 9.99 µM; 360,000 tested, 0.096% active; AID 602481; in the data active = inhibition above about 40%
FadD28 binding – inhibitors of Mycobacterium tuberculosis FadD28 bisubstrate binding. FadD28 bisubstrate probe binding, fluorescence polarization. inhibition, % at 12.5 µM. 360,000 tested, 0.22% active. AID 588549; in the data active = inhibition above about 8.5%, passing the limit was not always enough
Mtb FBA inh – inhibitors of M. tuberculosis fructose-bisphosphate aldolase | inhibition, % at 1 µM | P9WQA3 | purified M. tuberculosis FBA, fluorescence read-out | 360,000 tested, 2.3% active; in the data active = inhibition above about 27%;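 note: 0% = vehicle and 100% = reference inhibitor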
Target sequence (P9WQA3 whole entry, looked up): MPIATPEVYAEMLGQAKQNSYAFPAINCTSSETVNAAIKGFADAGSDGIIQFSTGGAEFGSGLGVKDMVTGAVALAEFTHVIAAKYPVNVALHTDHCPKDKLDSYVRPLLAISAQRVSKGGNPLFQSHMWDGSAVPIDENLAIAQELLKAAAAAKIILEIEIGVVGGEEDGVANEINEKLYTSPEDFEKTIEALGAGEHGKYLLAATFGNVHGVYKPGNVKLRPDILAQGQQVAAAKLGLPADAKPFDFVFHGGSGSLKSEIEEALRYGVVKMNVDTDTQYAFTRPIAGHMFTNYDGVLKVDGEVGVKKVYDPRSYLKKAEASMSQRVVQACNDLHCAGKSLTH
3CLpro inhibitor – SARS-CoV 3CLpro protease inhibition; P0C6X7; recombinant SARS-CoV 3CLpro, quenched FRET peptide cleavage; inhibition, % at 6 µM; 290,000 tested, 0.14% active; in the data active = inhibition above about 12%
GDH-TPI inh – counter-screen for M. tuberculosis FBA inhibitors: GDH-TPI coupled enzymes; GDH-TPI coupled enzyme counterscreen, NADH absorbance; inhibition, % at 4.8 µM; 360,000 tested, 1.2% active; in the data active = inhibition above about 30%;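 note: 0% = DMSO wells and 100% = wells lacking the enzyme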
* = called active by the depositor.

Cc1cc(OCC(=O)Nc2cccc(S(=O)(=O)N3CCCCC3)c2)ccc1Cl was read as Mtb BioA inh -2, FadD28 binding -1, Mtb FBA inh -1 and GDH-TPI inh 5.
For O=C(O)c1ccc2c(c1)[C@@H]1C=CC[C@@H]1[C@H](c1ccccn1)N2 the results were Mtb BioA inh -1, FadD28 binding 19*, Mtb FBA inh 3, 3CLpro inhibitor 4 and GDH-TPI inh 4.
Cc1ccc2nc(-c3ccc(NC(=O)CN4CCN(c5ccccn5)CC4)cc3)sc2c1 was read as Mtb BioA inh -4, FadD28 binding 0, Mtb FBA inh 40*, 3CLpro inhibitor 2 and GDH-TPI inh 30.
C[C@H](CO)N1C[C@H](C)[C@@H](CN(C)C(=O)Nc2cccc3ccccc23)Oc2ccc(NC(=O)C3CCCCC3)cc2CC1=O was read as Mtb BioA inh -4.
`CCNC(=O)Nc1ccc2c(c1)C(=O)N(C)[C@@H]1CC[C@H](CC(=O)NCCN3CCCC3)O[C@H]1CO2` gave Mtb BioA inh -2.
Oc1ccc(C=NNC(=S)Nc2ccccc2)nc1 was read as Mtb BioA inh 0, FadD28 binding -1, Mtb FBA inh 9 and GDH-TPI inh 54*.
COc1cc(NC(=O)CCCOc2ccc(Cl)cc2Cl)c(C(=O)O)cc1OC was read as Mtb BioA inh 1, FadD28 binding -1, Mtb FBA inh 1, 3CLpro inhibitor 7 and GDH-TPI inh 13.
For Cn1cnc(S(=O)(=O)N[C@@H]2CC[C@@H](CC(=O)N3CCN(c4ccccc4)CC3)O[C@H]2CO)c1 the results were Mtb BioA inh 1.
Cn1cncc1C#Cc1ccc2cc(CCCO)oc(=O)c2c1 was read as Mtb BioA inh -1, FadD28 binding -1, Mtb FBA inh 47* and GDH-TPI inh 34*.
Screening Cc1cccc(NC(=O)c2sc(NC(=O)c3ccco3)c(C#N)c2C)c1C returned Mtb BioA inh -1, FadD28 binding -1, Mtb FBA inh 3, 3CLpro inhibitor -1 and GDH-TPI inh 36*.
For N#Cc1nc(-c2ccccc2F)oc1N1CCN(C(=O)c2ccco2)CC1 the results were Mtb BioA inh 4, FadD28 binding -4, Mtb FBA inh 115*, 3CLpro inhibitor -2 and GDH-TPI inh 12.
`C[C@@H]1CN([C@@H](C)CO)C(=O)c2cc(-c3ccncc3)cnc2O[C@H]1CN(C)C(=O)Cc1cccnc1` gave Mtb BioA inh -1.
For c1nc2sc3c(c2c2nnnn12)CCCC3 the results were Mtb BioA inh 0, FadD28 binding -1, Mtb FBA inh 22, 3CLpro inhibitor 0 and GDH-TPI inh 14.
Screening COCCn1c(-c2ccc(OC(F)(F)C(F)C(F)(F)F)cc2)nc2c1c(=O)[nH]c(=O)n2CC(C)C (configuration not stated) returned FadD28 binding 3, Mtb FBA inh 12, 3CLpro inhibitor 0 and GDH-TPI inh -7.
`COc1cccc(NC(=O)N2C[C@H](O)COC[C@H]3O[C@H](CC(=O)NCc4ccccc4F)CC[C@@H]32)c1` gave Mtb BioA inh 0.
For N#C/C(=C\c1ccc[nH]1)Sc1nc2ccccc2s1 the results were Mtb BioA inh 4, FadD28 binding -31, Mtb FBA inh 2, 3CLpro inhibitor 3 and GDH-TPI inh 23.
For CN(C)S(=O)(=O)c1ccc(C(=O)Nc2nnc(SCC(=O)NCC3CCCO3)s2)cc1 (configuration not stated) the results were Mtb BioA inh -3, FadD28 binding 0, Mtb FBA inh -2, 3CLpro inhibitor 2 and GDH-TPI inh 35*.
For CCC1=NN2C(=N)/C(=C\c3ccc(SCc4ccco4)o3)C(=O)N=C2S1 the results were Mtb BioA inh -7, FadD28 binding 11*, Mtb FBA inh -11, 3CLpro inhibitor 1 and GDH-TPI inh 22.
Screening C[C@@H]1CN([C@@H](C)CO)S(=O)(=O)c2ccc(C3=CCCCC3)cc2O[C@@H]1CN(C)C(=O)Cc1ccccc1 returned Mtb BioA inh 1.
COc1ccc(Nc2c(-c3ccc(C)cc3)nc3cnccn23)cc1 was read as FadD28 binding 2, Mtb FBA inh 3, 3CLpro inhibitor 3 and GDH-TPI inh 17.
For COc1ccccc1C=C1SC(=S)NC1=O the results were FadD28 binding -1, Mtb FBA inh 6 and GDH-TPI inh 28.
For C[C@H](NC(=O)[C@@H]1[C@@H](CO)[C@@H]2Cn3c(ccc(-c4cccnc4)c3=O)[C@@H]2N1C)c1ccccc1 the results were Mtb BioA inh 5.

Source: PubChem
